Experimental data taken from PubChem BioAssay AID1508648 (National Center for Advancing Translational Sciences (NCATS), 2021).
Records with an inconclusive call do not appear. Unmarked numbers belong to inactive results. Calls of active or inactive are those of the source. The call rests on the fitted dose curve; in most records, active means well fitted cell-killing curve with a large enough effect; inconclusive means small, poorly fitted or top-dose-only effect, or effect the other way; inactive means flat fitted curve, though single readings scatter.

Assay: Cell viability assay in S16 Pmp22-HiBiT cells - Confirmatory screen
Conditions: S16 Schwann Pmp22-HiBiT viability, CellTiter-Glo, 24 h; series mostly up to 27.9 µM; activity change, negative = viability loss: at the top concentration
Text: Assay Provider: Jim Inglese Ph.D. National Center for Advancing Translational Science, National Institutes of Health, Rockville, MD CMT is a heterogeneous group of neurological disorders that affect approximately 1 in 2,500 people. In particular, the most common form of CMT, CMT1A is genetically linked to the duplication of the PMP22 gene which leads to Schwann cell overexpression, thus manifesting itself as a typical case of dose-sensitive diseases. To identify small molecule compounds that can mediate the expression of PMP22 we developed a phenotypic assay screening strategy by utilizing genome editing techniques to construct Schwann cell lines containing novel reporter technology to monitor the transcriptional or translational regulation of PMP22. For high sensitivity we use a bioluminescent reporter system embedded in the 3' UTR of the PMP22 gene (S16(c9) Pmp22-F2sN) to identify compounds that inhibit gene expression. […] We can further discriminate the effect of all transcriptionally active molecules on PMP22 translation or stability with an assay that incorporates a short NLuc peptide (HiBiT) at the C-terminus of expressed PMP22 (S16(f8) PMP22-HiBiT) allowing alpha complementation and luminescence detection of membrane-associated PMP22 protein. These assays were screened against the NCATS Sytravon Library Collection. Miniaturization of these assays to 1536-well plate format for quantitative high throughput screening (qHTS) yielded rich data sets immediately from the qHTS assay (S16(c9) Pmp22-F2sN), when compared with data from a cell viability assay (Cell TiterGlo) to identify compounds that decreased the output signals through cellular toxicity to streamline the selection process of actives for subsequent characterization using the HiBiT assay (S16(f8) PMP22-HiBiT).
Cell viability assay in S16 Pmp22-HiBiT cells PROTOCOL TABLE (format as described by Inglese J, Shamu CE and Guy RK. 2007) SEQUENCE No. (e.g., 1, 2, 3, etc.); PARAMETER (e.g., Cells, Incubation, Reagent, etc.); VALUE and DESCRIPTION. 1. Cells. Add 500-1,000 cells in 4 uL in growth media (DMEM High Glucose, No Phenol Red media + 10% heat-inactivated FBS + 1% Pen/Strep supplemented media) per well into Greiner 1536-well white/solid bottom high base, TC-treated plates. 2. Compounds. Library compounds and controls added at 23nL per well, transferred by Pin Tool. 3. Incubation. Incubate plates at 37C, 5% CO2, 95% RH for 24 h. 4. Reagent. Add 3uL CellTiter-Glo per well of Greiner 1536-well plates. 5. Incubation. Incubate plates at room temperature for 15 min., protect from light. 6. Detector. Luminescence measured using CCD-based camera (Viewlux). NOTES (numbers refer to Sequence numbers above; values are from representative experiments) 6. Luminescence Read: Clear filter; Exposure = 1 sec, Gain = High, Speed = Slow, Binning = 2X REFERENCES: 1. Inglese J, Shamu CE and Guy RK, Reporting data from high throughput screening of small molecule libraries, Nature Chemical Biology, 2007, 3(8): 438-441. doi.org/10.1038/nchembio0807-438 2. Yasgar A, Shinn P, Jadhav A, Auld DS, Michael S, Zheng W, Austin CP, Inglese J and Simeonov A, Compound Management for Quantitative High-Throughput Screening. J. Assoc. Lab. Auto., 2008, 13: 79-89. doi: 10.1016/j.jala.2007.12.004

Structure (SMILES) | Potency | activity change, negative = viability loss
CCc1ccc(C(=O)c2cn(CC(=O)Nc3ccc4c(c3)OCO4)c3ccc(CC)cc3c2=O)cc1 | 14.5 µM (active) | –
CCCCCS(=O)(=O)c1oc(-c2cccs2)nc1S(=O)(=O)c1ccc(C)cc1 | 18.2 µM (active) | –
Cc1ccc(OCC(=O)Nc2ccc3nc(SCC(=O)N4CCc5ccccc54)sc3c2)cc1 | – | -19.9%
Cc1ccc(C)c(NC(=O)Cn2c(=O)n(Cc3ccc4c(c3)OCO4)c(=O)c3ccc(C(=O)NC4CCCCC4)cc32)c1 | – | -5.26%
Cc1ccc(S(=O)(=O)c2nnn3c2nc(NC2CCCCCC2)c2sccc23)cc1C | – | -25.6%
COc1ccc(NC(=O)c2oc3ccccc3c2NC(=O)Cc2ccc(F)cc2)c(OC)c1 | – | -17.8%
COc1ccc(Cl)cc1NC(=O)CCCS(=O)(=O)c1nc(-c2ccc(OC)c(OC)c2)cc(C(F)(F)F)n1 | 6.45 µM (active) | –
